The values that follow come from PubChem BioAssay (NCI).

Test systems include NCI-H23 lung; NCI-H226 lung; NCI-H322M lung; HOP-62 NSCLC; NCI-H460 lung; HOP-92 NSCLC; NCI-H522 lung; A549/ATCC NSCLC; 786-0 renal; COLO 205 colon.
Assay in all cases: NCI-60 one-dose screen, 48 h (100 = growth as untreated, 0 = no growth, -100 = all killed)
Common to all, as to settings: 10 µM unless noted

SMILES strings stand for the structures. About 83,000 compounds went through this panel and 20% of them were active in at least one assay; those are over-represented in the sample as a whole.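 For each line, cells grew in 96-well plates with the test compound present at a single concentration for 48 hours.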 Unmarked numbers belong to inactive results. Activity calls are given as the source filed them. The calls were made as follows: active = growth percent below 10; inactive = the rest.

For the molecule `Cc1ccc(C(SCC(N)C(=O)O)(c2ccccc2)c2ccc(C)cc2)cc1` (stereo not given), the growth in the assay on NCI-H23 lung is 12.6%; in the assay on NCI-H226 lung it was 56.3%; with NCI-H322M lung it was 29.4%; with HOP-62 NSCLC it was 31.9%; with NCI-H460 lung, 9.22% (active); in the assay with HOP-92 NSCLC it was -10.1% (active). The growth in the assay with NCI-H522 lung is -19% (active); in the assay on A549/ATCC NSCLC, -2.96% (active); in the assay with 786-0 renal it was 25.1%; in the assay with COLO 205 colon, -3.13% (active).

On to `N#CCCN=Nc1c(O)[nH]c2ccc(F)cc12`, for which the growth in the assay on NCI-H23 lung was 96.3%; in the assay with NCI-H226 lung, 96.1%; with NCI-H322M lung, 103%; in the assay with HOP-62 NSCLC, 98.6%; in the assay with NCI-H460 lung it was 101%; in the assay with HOP-92 NSCLC it was 101%. The growth in the assay with NCI-H522 lung was 85%; in the assay with A549/ATCC NSCLC it was 111%; in the assay with 786-0 renal, 94.1%; in the assay with COLO 205 colon, 118%.

With `COc1cccc(-c2nn(C(C)(C)C)cc2-c2ccnc(NCCCNS(=O)(=O)c3cccc4ccccc34)c2)c1`, the growth is 109% with NCI-H23 lung; 109% with NCI-H226 lung; 111% in the assay on NCI-H322M lung; 103% in the assay on HOP-62 NSCLC; 104% in the assay with NCI-H460 lung; 104% in the assay on HOP-92 NSCLC. For the same molecule, the growth in the assay with NCI-H522 lung is 95.6%; in the assay with A549/ATCC NSCLC, 104%; in the assay on 786-0 renal it was 103%; in the assay on COLO 205 colon it was 115%.

Take `CCn1c(O)c(/C=N/NC(=O)C(C)c2ccc(CC(C)C)cc2)sc1=S` (stereo not given): the growth in the assay with NCI-H23 lung was 39.2%; in the assay on NCI-H226 lung, 31.1%; in the assay on NCI-H322M lung, 37.6%; in the assay on HOP-62 NSCLC it was 22.9%; in the assay on NCI-H460 lung it was 7.24% (active); with HOP-92 NSCLC, 39.9%. The growth with NCI-H522 lung is -11.6% (active); with A549/ATCC NSCLC, 21.8%; in the assay on 786-0 renal it was 17.8%; in the assay on COLO 205 colon it was 15.3%.

Take `COc1cc2c(cc1-c1c(C)noc1C)ncc1nc(C3CCC(F)(F)CC3)n([C@H](C)COC(F)F)c12`: the growth is 60.1% in the assay on NCI-H23 lung; 51.1% with NCI-H226 lung; 42.6% in the assay with NCI-H322M lung; 36.9% in the assay on HOP-62 NSCLC; 56.4% with NCI-H460 lung; 32% with HOP-92 NSCLC. The growth with NCI-H522 lung was 30.3%; in the assay with A549/ATCC NSCLC, 40%; in the assay with 786-0 renal, 46.9%; in the assay on COLO 205 colon, 25.1%.

On to `COc1ccc(CCNc2nc(SC)nc(-c3cccc([N+](=O)[O-])c3)c2C#N)cc1OC`, for which the growth in the assay with NCI-H23 lung was 92.7%; with NCI-H226 lung it was 49.2%; with NCI-H322M lung it was 88.2%; with HOP-62 NSCLC, 67.6%; with NCI-H460 lung, 88.5%; in the assay with HOP-92 NSCLC, 75.8%. For the same molecule, the growth is 66.7% in the assay on NCI-H522 lung, 82.2% in the assay on A549/ATCC NSCLC, 93.2% in the assay with 786-0 renal and 113% in the assay on COLO 205 colon.

Regarding `COc1ccc2nc(NC(=O)CSc3nnc4n3S(=O)(=O)c3ccccc3N4c3ccccc3)sc2c1`, the growth is 87.4% with NCI-H23 lung; 101% in the assay with NCI-H226 lung; 91.2% in the assay with NCI-H322M lung; 94.7% in the assay on HOP-62 NSCLC; 104% with NCI-H460 lung; 46.6% in the assay on HOP-92 NSCLC. Moreover, the growth in the assay on NCI-H522 lung is 64.5%; in the assay on A549/ATCC NSCLC it was 44.8%; with 786-0 renal, 101%; in the assay on COLO 205 colon, 96.1%.

For the molecule `CCOC(=O)n1cc(-c2nonc2-c2cn(C)c3ncccc23)c2cc(F)ccc21`, the growth in the assay on NCI-H23 lung was 76%; with NCI-H226 lung it was 57.8%; in the assay with NCI-H322M lung it was 85.8%; with HOP-62 NSCLC, 89.8%; in the assay on NCI-H460 lung it was 92.1%; in the assay on HOP-92 NSCLC, 58.8%. In addition, the growth with NCI-H522 lung was 72%; in the assay with A549/ATCC NSCLC, 70.1%; in the assay with 786-0 renal, 81.3%; with COLO 205 colon, 96%.

Regarding `O=C(CCN1C(=O)/C(=C/c2ccc(Cl)cc2)SC1=S)NCCCN1CCOCC1`, the growth with NCI-H23 lung is 101%; with NCI-H226 lung, 98.2%; in the assay with NCI-H322M lung, 104%; in the assay on HOP-62 NSCLC, 101%; in the assay on NCI-H460 lung, 102%; with HOP-92 NSCLC, 102%. The growth is 88.9% in the assay with NCI-H522 lung, 102% with A549/ATCC NSCLC, 107% in the assay on 786-0 renal and 108% in the assay with COLO 205 colon.

In the case of `C=C1C(=O)O[C@H]2[C@H]1CC/C(C=Nc1ccc(C(F)(F)F)cc1N)=C\CC[C@@]1(C)O[C@@H]21`, the growth is 12.4% in the assay with NCI-H23 lung; 42.5% in the assay with NCI-H226 lung; 54% with NCI-H322M lung; 47.6% with HOP-62 NSCLC; 15.3% with NCI-H460 lung; 27% in the assay on HOP-92 NSCLC. Moreover, the growth in the assay on NCI-H522 lung was -56.6% (active); in the assay with A549/ATCC NSCLC it was 59.7%; in the assay with 786-0 renal, 25%; with COLO 205 colon, -74.3% (active).

Turning to `Nc1n[nH]c2ccc([C@@H]3Nc4ccc5[nH]ncc5c4[C@H]4C5C=CC(C5)[C@@H]34)cc12` (stereo not given in full), the growth was 14.1% in the assay with NCI-H23 lung; -6.81% (active) in the assay on NCI-H226 lung; 43.8% in the assay on NCI-H322M lung; 41.8% in the assay with HOP-62 NSCLC; -10.8% (active) with NCI-H460 lung; 61.2% in the assay on HOP-92 NSCLC. The growth with NCI-H522 lung is 14.3%; in the assay on A549/ATCC NSCLC, 20.1%; with 786-0 renal it was 30.3%; with COLO 205 colon, 2.87% (active).

Take `FC(F)(F)c1nc2c(NCc3ccc(-c4ccccc4)cc3)cccc2[nH]1`: the growth in the assay on NCI-H23 lung is 80.8%; in the assay on NCI-H226 lung, 79%; in the assay on NCI-H322M lung it was 85.8%; with HOP-62 NSCLC it was 106%; with NCI-H460 lung it was 44.8%; in the assay with HOP-92 NSCLC it was 62%. For the same molecule, the growth with NCI-H522 lung is 50.8%; in the assay on A549/ATCC NSCLC it was 55.5%; in the assay with 786-0 renal, 85%; with COLO 205 colon, 90.3%.

On to `O=C1c2cc3c(cc2-c2c1c1ccc(F)cc1c(=O)n2C[C@H](O)[C@H](O)[C@H](O)CO)OCO3`, for which the growth was -49.4% (active) in the assay on NCI-H23 lung; -34.7% (active) with NCI-H226 lung; 8.49% (active) with NCI-H322M lung; -23.1% (active) in the assay on HOP-62 NSCLC; 1% (active) in the assay with NCI-H460 lung; -7.34% (active) with HOP-92 NSCLC. The growth was -24.6% (active) in the assay with NCI-H522 lung, -45.1% (active) in the assay on A549/ATCC NSCLC, 0.283% (active) with 786-0 renal and -30.9% (active) with COLO 205 colon.

Regarding `COc1ccc(S(=O)(=O)N2CC3(COC3)C2)cc1NC(=O)c1[nH]c(C)c2c1CCCCC2=O`, the growth in the assay on NCI-H23 lung is 59.4%; with NCI-H226 lung, 53.3%; in the assay on NCI-H322M lung, 56.3%; with HOP-62 NSCLC, 40.6%; in the assay on NCI-H460 lung, 71.2%; in the assay on HOP-92 NSCLC it was 48.2%. Also, the growth in the assay with NCI-H522 lung was 32.3%; with A549/ATCC NSCLC it was 62.6%; with 786-0 renal it was 56.5%; in the assay on COLO 205 colon it was 37.5%.
